The sample as a whole holds a higher share of hits than the screen did.
Methyltransferases: Primary Screen for Target Class Profiling of Small Molecule Inhibitors of Methyltransferases; purified enzyme, MTase-Glo SAH luminescence; stronger effect = lower value; calls only at 40 µM; 25,000 compounds, 3.9% hits; call rule not given here
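Each enzyme was reacted with SAM and its substrate, with compounds tested once at 40 uM; SAH formed was read by MTase-Glo luminescence.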
Each line names hits and unclear results; the compound was inactive in the other large screens.

CCCCN1C(=O)c2cc(C(=O)NCCc3cccs3)nn2CC1(C)C(=O)NC1CCCC1 (stereo unspecified)	none
COC(=O)C1=COC(OC2OC(CO)C(O)C(O)C2O)C2C1CC(OC(=O)C(O)CC(=O)O)C2C (stereo unspecified)	Methyltransferases active
C=CCn1c(=O)c2ccc(C(=O)NC(C)CC)cc2n2c(=O)n(CC(=O)Nc3ccccc3F)nc12 (stereo unspecified)	none
CN(C)c1nc(NC2CCC(NCCc3ccc(Br)cc3OC(F)(F)F)CC2)nc2ccccc12 (stereo unspecified)	Methyltransferases active
CC(C)CCn1c(=O)c2ccccc2n2c(SCC(=O)Nc3ccc(C(C)C)cc3)nnc12	none
COc1cccc(CNC(=O)Cn2c(=O)oc3cc(S(=O)(=O)N4CC(C)CC(C)C4)ccc32)c1 (stereo unspecified)	none
CCCn1c(=O)c2ccc(C(=O)NC(C)CC)cc2n2c(=O)n(Cc3cccc(C)c3)nc12 (stereo unspecified)	none
COCCn1ncc(N2CCC(C(=O)NCCCN3CCC(N4CCCCC4)CC3)C2)cc1=O (stereo unspecified)	none
C=C(C(=O)O)C1CC(O)C2(C)CCCC(=C)C2C1 (stereo unspecified)	Methyltransferases active
c1cc(OCCN2CCCCC2)cc(-c2n[nH]c3ccc(-c4ncn[nH]4)cc23)c1	Methyltransferases active
c1cncc(CN2CC(N3CCc4ccccc43)C2)c1	none
CCOc1ccccc1CN1C(=O)c2ccc(-c3ccccc3)n2CC1(C)C(=O)NC1CCCCC1 (stereo unspecified)	none
CN(C(=O)Cn1nc2n(C)c(=O)c3ccc(C(=O)NC4CCCCC4)cc3n2c1=O)c1ccccc1	none
CCc1ccc(NC(=O)CSc2nnc3n(Cc4ccccc4)c(=O)c4ccccc4n23)cc1	none
CC(C(=O)NCc1ccccc1)n1ccc2cc(S(=O)(=O)N3CCCCC3)ccc21 (stereo unspecified)	none
COc1ccc(OC)c2c1cc1n2CC(C)(C(=O)NC2CCCCC2C)N(Cc2ccccn2)C1=O (stereo unspecified)	none
COc1ccc(/C=C/C(=O)O[C@@H]2[C@@H](OC(C)=O)[C@@H](OC(C)=O)[C@H](O[C@H]3[C@@H]4C=CO[C@@H](O[C@@H]5O[C@H](CO)[C@@H](O)[C@H](O)[C@H]5O)[C@@H]4[C@@]4(CO)O[C@@H]34)O[C@H]2C)cc1O	Methyltransferases active
CCC(C)NC(=O)c1ccc2c(=O)n(CCC(C)C)c3nn(CC(=O)c4ccccc4)c(=O)n3c2c1 (stereo unspecified)	none
Cc1cc2c(cc3n2CC(C)(C(=O)NC2CCCCCC2)N(CCCOC(C)C)C3=O)o1 (stereo unspecified)	none
CC1CCN(S(=O)(=O)c2ccc3c(ccn3CCC(=O)NC3CCCc4ccccc43)c2)CC1 (stereo unspecified)	none
COc1ccc(N2CCN(C(=O)CCCc3nnc4n5nc(C)nc5c5ccccc5n34)CC2)cc1	none
Cc1cc2c(cc1S(=O)(=O)Nc1ccc(Cl)cc1)n(C)c(=O)n2C	none
COc1cc(COC2OC(CO)C(O)C(O)C2O)cc(OC)c1O (stereo unspecified)	none
C=C1C(=O)O[C@@H]2/C=C(\C)CC/C=C(\C)CC[C@@H]12	none
CN1C(=O)c2cc(C(=O)NCc3ccccn3)nn2CC1(C)C(=O)NCc1ccccc1 (stereo unspecified)	none
CCCn1c(=O)c2ccccc2n2c(SCC(=O)NCc3ccccc3)nnc12	none
CCc1ccc(N2C(=O)c3cc4ccccc4n3CC2(C)C(=O)NCCC(C)C)cc1 (stereo unspecified)	none
CCCn1c(=O)c2ccc(C(=O)NC(C)C)cc2n2c(SCC(=O)c3ccc(C)cc3)nnc12	none
Cc1cc(C)cc(N2C(=O)c3cc4sccc4n3CC2(C)C(=O)NC2CCCCCC2)c1 (stereo unspecified)	none
COc1cc(/C=C/C(=O)O[C@H]2[C@H](O)[C@@H](CO)O[C@@]2(CO)O[C@H]2O[C@H](COC(=O)c3ccc(O)cc3)[C@@H](O)[C@H](O)[C@H]2O)cc(OC)c1OC	none
COc1cc(N2CCC(N(C)C)CC2)ccc1Nc1ncc(Cl)c(Nc2ccccc2P(C)(C)=O)n1	Methyltransferases active
CCCn1c(=O)c2ccc(C(=O)NC3CCCC3)cc2n2c(=O)n(CC(=O)NC(C)(C)C)nc12	none
Cc1ccc(S(=O)(=O)NCCn2c(C(F)(F)F)nc3ccccc32)cc1	none
COc1cc(/C=C/C(=O)OC2CC(C)=C(C(=O)O)/C2=C/CO[C@@H]2O[C@H](CO)[C@@H](O)[C@H](O)[C@H]2O)ccc1O (stereo partly specified)	none
Cc1ccc(Cn2c(=O)c3ccccc3n3c(SCC(=O)NCc4ccccc4)nnc23)cc1	none
CC1(C(=O)NC2CCCCCC2)Cn2c(nc3ccccc32)C(=O)N1Cc1ccc(Cl)cc1 (stereo unspecified)	none
COc1ccc(-c2cc3n(n2)CC(C)(C(=O)NCc2ccccc2)N(CCc2ccccc2)C3=O)cc1 (stereo unspecified)	none
CC(O)(CC(=O)O)CC(=O)O[C@@H]1[C@@H](O)[C@H](OCCc2ccccc2)O[C@H](CO)[C@H]1O (stereo partly specified)	none
CCOc1ccc(CCN2C(=O)c3cc(-c4ccccc4)nn3CC2(C)C(=O)NCc2ccccc2)cc1 (stereo unspecified)	none
O=C(/C=C/c1ccc(O)cc1)OC[C@@]1(O)C=C[C@@H]2C(C(=O)O)=CO[C@@H](O[C@@H]3O[C@H](CO)[C@@H](O)[C@H](O)[C@H]3O)[C@@H]21	Methyltransferases active
C[C@@H]1O[C@@H](O[C@@H]2[C@@H](O)[C@H](O[C@H]3[C@H](O[C@H]4CC[C@@]5(C)C(CC[C@]6(C)C5CC=C5[C@@H]7CC(C)(C)CC[C@]7(C(=O)O[C@@H]7O[C@H](CO)[C@@H](O)[C@H](O)[C@H]7O)CC[C@]56C)C4(C)C)O[C@H](C(=O)O)[C@@H](O)[C@@H]3O)OC[C@H]2O)[C@H](O)[C@H](O)[C@H]1O (stereo partly specified)	none
COc1ccc2cc3n(c2c1)CC(C)(C(=O)NC1CCCCC1)N(CCCN1CCOCC1)C3=O (stereo unspecified)	none
Cc1ccc2c(cnn2C(=O)CCC(=O)N2CCN(C)CC2)c1	none
O=C(O)CC1(O)C(=O)Nc2ccccc21 (stereo unspecified)	Methyltransferases active
CCCCN1C(=O)c2ccccc2CC1(C)C(=O)NCc1ccc(Cl)cc1 (stereo unspecified)	none
O=C(Cn1ccc2cc(S(=O)(=O)N3CCCCC3)ccc21)NC1CC1	none

Assay outcomes: PubChem BioAssay, National Center for Advancing Translational Sciences (NCATS)
